# Source: PubChem BioAssay
# ALDH1A1 inh: ALDH1A1 (human) enzyme inhibition | Purified ALDH1A1, NADH fluorescence, propionaldehyde substrate | Potency, µM (series often up to 75.3 µM), inactives show top-dose activity, negative = inhibition, most hits filed as inhibitors | hit rate 7.3% among 220,000 | AID 1030;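 further: potency means the concentration at half of the fitted maximal effect; plate controls were no enzyme wells and a reference inhibitor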
# KDM4E inh: inhibitors of human JMJD2E histone demethylase; B2RXH2; JMJD2E catalytic domain, FDH-coupled NADH fluorescence (FDH is formaldehyde dehydrogenase); Potency, µM (series often up to 57.1 µM), without a hit: at the top dose activity change, negative = inhibition, actives largely listed as inhibitors; hit rate 1.6% among 230,000; AID 2147;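 further: potency means the concentration at half of the fitted maximal effect; 0% = wells with enzyme and -100% = buffer wells without enzyme; nearly all actives have a fitted effect of over 50% in size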
# Target sequence (B2RXH2 1-337 limits assumed): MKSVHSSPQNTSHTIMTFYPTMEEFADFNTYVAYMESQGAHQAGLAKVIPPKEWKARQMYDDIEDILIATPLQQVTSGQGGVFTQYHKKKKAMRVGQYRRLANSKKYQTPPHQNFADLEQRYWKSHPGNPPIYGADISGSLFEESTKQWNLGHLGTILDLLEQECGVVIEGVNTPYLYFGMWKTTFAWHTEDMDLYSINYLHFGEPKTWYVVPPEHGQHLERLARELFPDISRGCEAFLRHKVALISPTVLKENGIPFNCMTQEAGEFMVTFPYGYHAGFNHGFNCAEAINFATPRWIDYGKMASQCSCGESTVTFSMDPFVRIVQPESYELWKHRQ
# PNC inhibitor: inhibitors of perinucleolar compartment assembly; PC3M PTB-GFP, PNC prevalence imaging, 16 h; stronger effect = lower value; activity change (PNC), negative = inhibition, % at 10 µM; hit rate 3.1% among 140,000; AID 2417;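 active means readout at or below -70, meaning at least 70% loss of cells showing the perinucleolar compartment, a nuclear body marking cancer cells; inconclusive means readout between -30 and a set limit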;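 further: plate controls were DMSO wells for no effect and camptothecin positive control wells for full effect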
#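 Read-out is percentage of cells bearing a perinucleolar compartment, from automated 20x imaging of fixed, Hoechst-stained PC3M PTB-GFP cells. Cells were seeded 4 h, then exposed 16 h to compound (23 nl of library stock) in duplicate plates.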
# HPGD block: HPGD (human) dehydrogenase inhibition. purified HPGD, NADH fluorescence kinetic, PGE2 substrate. Potency, µM, inactives show top-dose activity change, negative = inhibition, hits mostly inhibitors. hit rate 4.3% among 150,000. AID 894; further: potency means the concentration at half of the fitted maximal effect
#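 20 nM HPGD preincubated 15 min at room temperature with compound in 50 mM Tris-HCl pH 8, 0.01% Tween 20. Started with 1 mM NAD+ and 30 uM prostaglandin E2; NADH fluorescence (360/450 nm) read 5 times over 30-s intervals, last minus first.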
# Active calls of the source: *; u = inconclusive; x = no result given; [ ] = remark or other dose. Shown are actives, neighbours in structure and some others; about 11% of the full set was active somewhere. Unless noted, the call rests on the fitted dose curve; in most records, active means well fitted inhibition curve with a large enough effect (not every such curve was filed as active); inconclusive means small, poorly fitted or top-dose-only effect, or another doubt; inactive means no such curve, though single readings can be large or run the other way. Unless noted, on the % scale 0 is the no-effect control and ±100 the full control effect.
SMILES,ALDH1A1 inh,KDM4E inh,PNC inhibitor,HPGD block
FC(F)(F)c1ccncc1-c1nnnn1-c1ccc(Cl)cc1,x,-2%,x,x
N#CCCN(Cc1cccnc1)C(=S)NC1CC2C=CC1C2 (stereo not given),9%,-7%,x,x
C[C@@H](NC(=O)/C(C#N)=C/c1ccc(O)c(O)c1)c1ccccc1,-7%,22µM*,x,-27%
O=C1c2ccccc2C(=O)N1CCCCN(C(=O)c1cc2ccccc2oc1=O)c1ccc(Cl)cc1,7.9µM*,-1%,28,-11%
COc1cccc(N2CCN(C(=S)NCCc3ccccc3)CC2)c1,-4%,8%,-92*,-3%
COc1cccc2cc(/C(C)=N/Nc3nc(-c4cc(C)ccc4C)cs3)c(=O)oc12,u,0%,8,32µM*
C1CCC(c2nn3c(-c4n[nH]c5c4CCC5)nnc3s2)CC1,u,8%,u,x
Cc1ccc(CSc2nnc(-c3ccc4c(c3)OCO4)o2)cc1,-2%,6%,6,-27%
O=S(=O)(c1cnc(Cl)c(Br)c1)N1CCN(c2ncccn2)CC1,0.35µM*,2%,x,x
Cn1c2ccccc2c2nnc(SCC(=O)NCc3ccoc3)nc21,0%,-6%,x,x
COc1ccc(/C=N/N2CCOCC2)cc1COc1ccc(Cl)cc1,3%,-18%,-111*,-8%
CCOC(=O)C1CCCN(c2cc(C)nc3cc(-c4ccc(Cl)cc4)nn23)C1 (stereo not given),u,378%,-100*,u
O=C(c1cnccn1)N1CCC2(CCN(Cc3ccncc3)CC2)CC1,0%,x,x,-11%
Cc1ccc(NC(=O)CN2C(=O)NC3(CCC(C)CC3)C2=O)c(Cl)c1 (stereo not given),-10%,-8%,-127*,-10%
OCCCNC(=S)Nc1ccc(Nc2ccccc2)cc1,-1%,1%,x,x
O=C1Nc2ccccc2C(=O)C1(Cl)Cc1ccccc1 (stereo not given),14µM*,u,36,7.1µM*
COC(=O)CSc1nnc(CNC(=O)c2cccs2)n1-c1cc(OC)ccc1OC,20µM*,-4%,1,x
COc1ccc(OC)c(C2=NOC(C(=O)NCC3CCCO3)C2)c1 (stereo not given),u,-3%,-5,u
C=C(C)CN(CC)C(=O)CSc1nc2ncc(Cl)cc2[nH]1,25µM*,-17%,-28,14µM*
Cc1c(C(=O)O)cccc1-n1c(C)cc(/C=C(/C#N)C(=O)NCc2ccccc2)c1C,3%,-1%,x,x
Cc1ccc(-n2c(C)cc(/C=N/NC(=O)Cn3c4ccccc4c(=O)c4ccccc43)c2C)cc1,u,u,0,u
NC(=O)c1ccc[n+]([C@@H]2OC(COP(=O)([O-])OP(=O)(O)OCC3OC(n4cnc5c(N)ncnc54)C(O)C3O)C(O)C2O)c1 (stereo not given in full),-3%,-16%,x,-20%
O=C(N/N=C/c1ccccn1)c1ccc(Br)cc1,u,3%,59,-19%
C=C(C)CN=C1NN=C(c2cc(C)n(-c3ccc(C)cc3)c2C)CS1,13µM*,-20%,7,-26%
COc1ccc(C2=CC(=O)CC(c3ccccc3)C2)cc1 (stereo not given),u,-8%,x,x
SMILES,ALDH1A1 inh,KDM4E inh,PNC inhibitor,HPGD block
O=C1S/C(=C\C=C\c2ccco2)C(=O)N1c1ccc(O)cc1,18µM*,1%,-29,-13%
N#C/C(=C1/C(=O)Nc2ccc(Br)cc21)c1ccccn1,2%,16%,x,x
OC[C@H](S)CS,0.1µM*,x,x,-10%
Cc1ccc(NCCC(=O)c2ccc(Cl)cc2)cc1,1.4µM*,5%,34,-2%
COC(=O)c1ccc(OCCOc2ccccc2)cc1,-1%,1%,11,-18%
O=C(CCC(=O)Nc1ccccc1)N/N=C/c1ccncc1,-9%,-3%,-9,22µM*
CCC(=O)Nc1ccc(C(=O)N/N=C/c2ccccc2[N+](=O)[O-])cc1,28µM*,-18%,-19,-20%
Cc1cc(C)n2nc(SCCOc3ccccc3)nc2n1,1%,-1%,x,x
CCN(CC)C(=O)C1CCN(c2ncnc3c2cnn3-c2ccc(C)cc2C)CC1,10µM*,-9%,-24,22µM*
COc1ccccc1-c1nc(S(=O)(=O)c2ccc(Cl)cc2)c(N(C)C)o1,24µM*,-24%,1,-6%
CN(CCO)C(=O)CCC(=O)Nc1ccc(S(N)(=O)=O)cc1,1%,-4%,-127*,-8%
